“And” between values parts separate entries of the source, which are not always exact repeats. Identical values can stand only once. A structure can be active in one record and inactive in another. The source made the active and inactive calls. The calls were made as follows: active = hit-call score of the fitted dose curve at least 0.9, where 1 is the maximum; inactive = score below 0.9.
These compounds were tested on Pselectin, SELP (gene 6403) (assay: BSK_4H_Pselectin: BioMAP Diversity Plus: 4H Assay for Pselectin Biomarker Activity (AID 2283026)). Settings: primary human endothelial cells (HUVEC); actives raise or lower the signal.
Protocol: BSK_4H is a cell-based, multiplexed-readout assay that uses umbilical vein endothelium, a human vascular primary cell, with measurements taken at 24 hours after chemical dosing in a 96-well plate.BSK_4H_Pselectin is an assay component measured in the BSK_4H assay. It measures P-Selectin antibody related to regulation of gene expression using ELISA technology.Data from the assay component BSK_4H_Pselectin was analyzed into 1 assay endpoint. This assay endpoint, BSK_4H_Pselectin, was analyzed with bidirectional fitting relative to DMSO as the negative control and baseline of activity. Using a type of binding reporter, gain or loss-of-signal activity can be used to understand changes in the signaling as they relate to the gene SELP. Furthermore, this assay endpoint can be referred to as a primary readout, because this assay has produced multiple assay endpoints where this one serves a signaling function. To generalize the intended target to other relatable targets, this assay endpoint is annotated to the cell adhesion molecules intended target family, where the subfamily is selectins.
The levels of cell surface (or secreted, indicated by the prefix "s") biomarker endpoints were measured by ELISA. Overt cytotoxicity to cells in confluent adherent cultures (all systems other than the BT system) was assessed by measuring total protein levels using sulforhodamine B (SRB) staining in parallel cultures at the time of biomarker measurements, indicated as SRB endpoints. For proliferation assays for adherent cell types, individual cell types are cultured at sub-confluence and relative cell numbers quantified by SRB staining at time points optimized for each system (48 h: 3C and CASM3C systems; 72 h: BT and HDF3CGF systems; 96 h: SAg system). SRB was performed by staining cells with 0.1% SRB after fixation with 10% TCA and reading wells at 560 nm.Viability and proliferation of PBMC (T cells) was quantified by Alamar Blue reduction for the SAg and BT systems. For PBMC viability (referred to as PBMC Cytotoxicity within the assay endpoint names), cells were plated (75,000/well in a 96-well plate) and then chemical samples added for 1 h before addition of activators, SEB and TSST-1 (20 ng/mL final concentration each). Cells were incubated for 90 h. Then, Alamar Blue (20 uL/well) (Invitrogen, Cat DAL1100) was added for 6 h, and the plates were read with a fluorescence microplate reader at 546/580 nm (excitation/emission). For PBMC proliferation, cells were plated and activated as above but incubated for only 16 h prior to addition of Alamar Blue. Plates were read after 6 h.

Row | SMILES | outcome | AC50
1 | CCOC(=O)c1ccccc1C(=O)OCC | inactive | –
2 | c1ccc2c(c1)Nc1ccccc1S2 | inactive | –
3 | Cc1ccc([N+](=O)[O-])cc1C | inactive | –
4 | ClC(Cl)=C(c1ccc(Cl)cc1)c1ccccc1Cl | – | 10.6 µM (active)
5 | O=S1(=O)OCC2C(CO1)C1(Cl)C(Cl)=C(Cl)C2(Cl)C1(Cl)Cl (stereo not given) | – | 12.2 µM (active)
6 | FC(F)(F)C(F)(C(F)(F)F)C(F)(F)C(F)(F)CC1CO1 (stereo not given) | inactive | –
7 | O=C(O)C(F)(F)OC(F)(F)C(F)(F)OC(F)(F)F | inactive | –
8 | CCOS(=O)(=O)OCC | inactive | –
9 | c1nc[nH]n1 | inactive | –
10 | COP(N)(=S)OC | inactive | –
11 | CC(C)(C)c1ccc(O)cc1 | inactive | –
12 | Nc1ccc([N+](=O)[O-])cc1Cl | inactive | –
13 | ClC1=C(Cl)C2(Cl)C3C(Cl)C(Cl)CC3C1(Cl)C2(Cl)Cl (stereo not given) | – | 24.7 µM (active)
14 | COP(=O)(O)OC | inactive | –
15 | OCC(F)(F)OC(F)(F)C(F)(F)OC(F)(F)C(F)(F)OC(F)(F)F | – | 52.2 µM (active) and 44.9 µM (active)
16 | [N-]=[N+]=[N-] | inactive | –
17 | Nc1ccc2ccccc2c1 | inactive | –
18 | C=CC(=O)OCC(F)(F)C(F)F | inactive | 19.2 µM (active)
19 | CCCCOCCOP(=O)(OCCOCCCC)OCCOCCCC | inactive | –
20 | O=C(O)C=CC(F)(C(F)(F)F)C(F)(F)F | inactive | –

Row | SMILES | outcome | AC50
21 | OCC(F)(F)OC(F)(F)C(F)(F)OC(F)(F)C(F)(F)OC(F)(F)CO | inactive | –
22 | O=C(O)C(Cl)Cl | inactive | –
23 | Cc1ccc2c(c1N)C(=O)c1ccccc1C2=O | inactive | –
24 | O=C(O)C(F)(F)C(F)(F)C(=O)O | inactive | –
25 | CCOc1ccc(C(C)(C)COCc2cccc(Oc3ccccc3)c2)cc1 | inactive | –
26 | CCOP(=S)(S)OCC | inactive | –
27 | O=C(O)C(F)(F)OC(F)(F)C(F)(F)OC(F)(F)C(=O)O | inactive | –
28 | CN(C)C(=O)Cl | inactive | –
29 | ClC(Cl)(Cl)c1ccccc1 | inactive | –
30 | OCC1CO1 (stereo not given) | inactive | –
31 | O=c1ssc(Cl)c1Cl | – | 4.74 µM (active)
32 | C=CC(=O)OCC(CC)(COC(=O)C=C)COC(=O)C=C | – | 2.25 µM (active)
33 | CCCCCCCc1ccc(O)cc1 | – | 30.9 µM (active)
34 | O=P(OCC(Br)CBr)(OCC(Br)CBr)OCC(Br)CBr (stereo not given) | inactive | –
35 | COC(=O)C(F)(F)C(F)(F)OC(F)(C(F)(F)F)C(F)(F)OC(F)=C(F)F (stereo not given) | inactive | –
36 | OCC(F)(F)OC(F)(F)C(F)(F)OC(F)(F)CO | inactive | –
37 | Cc1ccc(O)cc1C | inactive | –
38 | c1cc2c3c(cccc3c1)CC2 | inactive | –
39 | COCCOCCO | inactive | –

— PubChem BioAssay (EPA / NIEHS)
